Data on three compounds can be found in PubChem BioAssay.

A short description of experiment [1]: liver-stage malaria parasite growth inhibition, primary screen, cell-based, HepG2, luciferase luminescence, HepG2 viability (AID 624349; in the data active = parasite load remaining mostly below about 12%, no sharp cut-off; inactive = mostly above about 10%;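 note: 100% = mean of DMSO negative control wells on the same plate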). The following applies: P. berghei liver stage in HepG2, luciferase luminescence, concentration not given here; parasite load remaining: stronger effect = lower value; viability: measured here: HepG2 viability without parasites.
Experiment [2] can be described thus: Cy5 fluorescence interference with SSB-bound oligo, artefact control for HCV NS3 helicase inhibitor project, biochemical, NIH Clinical Collection, E. coli SSB (AID 743268; call rule not given here).
The subject of experiment [3] is Hepatitis C virus NS3 helicase. Briefly: HCV NS3 helicase inhibitors, primary screen, biochemical, fluorescence polarization, NIH Clinical Collection (AID 743270; call rule not given here). Conditions: NS3 helicase binding to Cy5-dT15 DNA, stronger effect = higher value, concentration not given here. (In general: Fluorescence polarisation rises when a labelled molecule tumbles more slowly, as on binding a larger partner.)

In experiment [4] the target is Single-stranded DNA-binding protein (Escherichia coli (strain K12)) (UniProt P0AGE0). Briefly: E. coli SSB displacement from DNA, counter-screen for HCV NS3 helicase inhibitor project, biochemical, fluorescence polarization, NIH Clinical Collection (AID 743271; in the data active = inhibition above about 28%). The following applies: stronger effect = higher value, concentration not given here. For orientation: Counterscreens check selectivity or assay interference.

Experiment [5] can be described thus: fluorescence interference in NS3h assay format, artefact control for HCV NS3 helicase inhibitor project, biochemical, NIH Clinical Collection (AID 743272; call rule not given here;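 note: HCV NS3 helicase with a Cy5 labelled single stranded DNA probe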). Conditions: fluorescence interference counterscreen, stronger effect = lower value.
Experiment [6] in a line: modulation of C. elegans fzo-1 (AID 1259413; call rule not given here;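 note: fzo-1 mutant C. elegans worms in liquid wells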). The following applies: C. elegans fzo-1 modulator screen, mean read-out; stronger effect = higher value.
The nature of experiment [7]: sensitizers of A549 cells to miR-34 induction, primary screen, imaging, A549 dox-inducible miR-34, nuclei and caspase counts (AID 1347080;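 active = compounds whose cell count with miR-34 switched on is under 0.7 times the count with it off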). The following applies: A549 miR-34 inducible, Hoechst nuclei count, 48 h.
A short description of experiment [8]: survival rescue of mitochondrial mutant cells in low glucose, primary screen, MELAS cybrids, Rieske KO mouse fibroblasts, CellTiter-Glo (AID 1508586;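 active = mean z-score across replicates of 1.96 or higher in either the MELAS or the Rieske mutant cell line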;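 note: z relative to plate mean and SD of compound and empty wells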).
Experiment [9] can be described thus: viability rescue of complex I mutant cybrids, primary screen, cell-based, galactose medium, ATP luminescence (AID 1645843;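 active = z-score of at least 1.8 in each of two replicates, scored against plate mean and spread of sample wells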;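 note: positive z means more ATP and so rescue of galactose-driven cybrid death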). The following applies: complex I mutant cybrid cells, 72 h, stronger effect = higher value.
Experiment [10] concerns F380Y. Briefly: modulators of BK channel variants, profiling panel, selectivity assay, cell-based, U2OS BacMam, thallium flux, beta subunits (AID 1259406).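 Note: initial slope of Thallos dye fluorescence rise after thallium is added; log ratio against the mean of 0.3% DMSO vehicle wells on the same plate.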 Conditions: at 30 µM.
The subject of experiment [11] is F380Y/beta1. The description is as above. The following applies: at 30 µM.
Experiment [12] concerns F380Y/beta2Delta. The experiment is described as above. Conditions: at 30 µM.
For experiment [13], the system named is F380Y/beta4. The experiment is described as above. Conditions: at 30 µM.
Experiment [14] deals with Calcium-activated potassium channel subunit alpha-1 (Homo sapiens) + Leucine-rich repeat-containing protein 26 (Homo sapiens) (UniProt Q12791+Q2I0M4). The description is as above. Conditions: F380Y/Slo1WT/gamma1, at 30 µM.
Experiment [15] concerns R275C. The description is as above. Conditions: at 30 µM.
Experiment [16] concerns R275C/beta1. Described as above. Conditions: at 30 µM.
Experiment [17] has as its system R275C/beta2Delta. Described as above. Conditions: at 30 µM.
Experiment [18] has as its system R275C/beta4. Described as above. The following applies: at 30 µM.
For experiment [19], the system named is R275C/Slo1WT/beta2. The description is as above. The following applies: at 30 µM.
The mark [20] stands for this setting: stronger effect = lower value, cell number ratio, induced over uninduced.
The mark [21] stands for this setting: measured here: relative caspase fold change +Dox/-Dox.
The mark [22] stands for this setting: measured here: total cells with miR-34 induction, stronger effect = lower value.
Setting [23] is: measured here: total cells without miR-34 induction.
The mark [24] stands for this setting: MELAS cybrid survival, CellTiter-Glo 48 h, stronger effect = higher value.
The mark [25] stands for this setting: Rieske KO mouse fibroblast survival, CellTiter-Glo 72 h.

Values joined by “and” are separate entries in the source; they are usually repeats but may differ in a detail not shown here. Equal values may be shown once. Active and inactive are the calls of the source.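 Rule for the calls, unless noted: active = thallium flux through the channel raised or lowered by more than 3 SD from vehicle-only wells, actives on both sides; inactive = the rest.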

Chain of Calcium-activated potassium channel subunit alpha-1 (Homo sapiens) + Leucine-rich repeat-containing protein 26 (Homo sapiens) (Q2I0M4 whole entry, looked up, one chain of several): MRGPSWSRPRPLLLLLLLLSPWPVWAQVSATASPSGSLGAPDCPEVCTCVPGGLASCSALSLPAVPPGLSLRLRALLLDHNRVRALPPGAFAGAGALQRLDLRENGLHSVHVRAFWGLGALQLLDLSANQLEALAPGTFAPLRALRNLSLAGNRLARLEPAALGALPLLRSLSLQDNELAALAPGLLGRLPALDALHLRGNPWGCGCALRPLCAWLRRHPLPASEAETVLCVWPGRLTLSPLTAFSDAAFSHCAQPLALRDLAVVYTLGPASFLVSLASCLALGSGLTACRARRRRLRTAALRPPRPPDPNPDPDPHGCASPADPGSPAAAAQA

The viability is a read-out of living cells in per cent, often relative to untreated cells. One may read the inhibition as the drop in the measured response relative to a control, in per cent. `Cc1onc(-c2ccccc2)c1C(=O)NC1C(=O)N2C1SC(C)(C)C2C(=O)O` (stereo not given): the parasite load remaining in experiment [1] was 62.5% (inactive). In addition, in [1], the viability amounted to 137%. Besides, the values for the fluorescence ratio in experiment [2] and in [5] were 1.01 (inactive) and 1 (inactive), respectively. Moreover, the inhibition in experiment [3] is -1.36% (inactive); in [4] it was 2.57% (inactive). Further, the mean signal in [6] is 250 (inactive). For the same compound, the fold change in [7] (setting [20]) is 0.977 (inactive) and 0.865 (inactive); in experiment [7] (setting [21]) it was 2.75 and 0.316. Besides, the cell count in experiment [7] (setting [22]) was 10800 and 8670; in experiment [7] (setting [23]) it was 11000 and 10000. Besides, the z-score is 1.06 (inactive) in experiment [8] (setting [24]); 0.0389 in experiment [8] (setting [25]); 0.33 (inactive) and 0.12 (inactive) in experiment [9]. The log fold change Tl+ flux in experiment [10] is -0.000886 (inactive); in experiment [11], -0.0194 (inactive); in experiment [12] it was -0.0125 (inactive); in experiment [13] it was -0.0665 (inactive); in [14], 0.0114 (inactive); in experiment [15] it was 0.00519 (inactive). The log fold change Tl+ flux in experiment [16] was 0.0152 (inactive); in [17], 0.00981 (inactive); in [18], -0.0329 (inactive); in experiment [19] it was -0.0606 (inactive).

`C[C@H]1[C@@H](OC(=O)CCC(=O)O)O[C@@H]2OC3(C)CC[C@H]4[C@H](C)CC[C@@H]1[C@@]24OO3`: the parasite load remaining in [1] was 54.9% (inactive) and 19.6% (inactive). Moreover, the viability in [1] was 74.2% and 68%. Moreover, the results for the fluorescence ratio in [2] and in experiment [5] were 1.05 (inactive) and 0.99 (inactive), respectively. Further, the inhibition in experiment [3] was 4.36% (inactive); in experiment [4], -3.18% (inactive). Further, the mean signal in [6] was 258 (inactive). Besides, the fold change in experiment [7] (setting [20]) is 1.04 (inactive); in experiment [7] (setting [21]), 0.836. Moreover, the cell count amounted to 6160 in experiment [7] (setting [22]) and 5910 in [7] (setting [23]). Further, the z-score in experiment [8] (setting [24]) was -1.42 (inactive); in experiment [8] (setting [25]) it was 0.615; in [9], -2.11 (inactive). Also, the log fold change Tl+ flux in experiment [10] was 0.0198 (inactive); in experiment [11], 0.0472 (inactive); in [12] it was 0.00204 (inactive); in [13], 0.00589 (inactive); in experiment [14], -0.0126 (inactive); in [15] it was 0.0183 (inactive). In addition, the log fold change Tl+ flux in experiment [16] is 0.0209 (inactive); in experiment [17], 0.00454 (inactive); in [18], -0.0146 (inactive); in experiment [19], 0.000694 (inactive).

With `CC(N)(Cc1ccc(O)c(O)c1)C(=O)O` (stereo not given), in experiment [1], the parasite load remaining was 67.7% (inactive). Moreover, the viability in experiment [1] was 87.8%. Besides, the fluorescence ratio was 0.1 (active) in experiment [2] and 0.96 (inactive) in experiment [5]. For the same compound, the results for the inhibition in experiment [3] and in [4] were -3.18% (inactive) and -0.48% (inactive), respectively. The mean signal in experiment [6] was 264 (inactive). Further, the fold change is 1.03 (inactive) and 1.02 (inactive) in [7] (setting [20]); 0.522 and 3.64 in [7] (setting [21]). The cell count is 9990 and 9950 in experiment [7] (setting [22]); 9680 and 9750 in [7] (setting [23]). For the same compound, the z-score in [9] was -1.27 (inactive) and -1.07 (inactive). In addition, the log fold change Tl+ flux was -0.0268 (inactive) in [10]; -0.0706 (inactive) in experiment [11]; -0.0381 (inactive) in experiment [12]; -0.00847 (inactive) in experiment [13]; -0.0181 (inactive) in experiment [14]; -0.0316 (inactive) in [15]. Besides, the log fold change Tl+ flux in experiment [16] was -0.0727 (inactive); in experiment [17], -0.00349 (inactive); in [18], -0.0805 (inactive); in experiment [19], -0.125 (active).
